IkB signaling = IkB pathway inhibition in ABC-DLBCL cells; ABC-DLBCL IkBa-CBG/CBR dual luciferase ratio, 4 h; response scale: scaled: untreated 0%, proteasome inhibitor 100%; Potency, µM (titrated, usually from 57.1 µM), without a hit: at the highest dose IkBa stabilization activation; 110,000 tested, 0.04% active; active = well fitted curve in the direction sought with a large enough effect in the signal ratio, not every such curve was filed as active; inconclusive = small, poorly fitted or top-dose-only effect, or a change in a side signal; the % refers to the signal ratio;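 note: the direction sought is a rising ratio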
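Curves were fitted separately to fusion (green), unfused (red) and ratio luminescence, then classed by r2, magnitude and activity. Cells: OCI-Ly3, 4 h compound plus doxycycline at 37C; 10 uM MG-132 defined full response.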
CRE Fsk mod = modulators of forskolin-stimulated CRE signaling in CHO cells | AID 662 | 71,000 tested, 2.5% active | Potency, µM (doses to about 38.2 µM), for inactives: at the top dose activity change, negative = inhibition, most hits filed as activators | CHO CRE-bla reporter (cAMP response element driving beta-lactamase), forskolin EC10, beta-lactamase ratio; active = well fitted activation curve with a large enough effect in the signal ratio, with a control signal flat, not every such curve was filed as active; inconclusive = small, poorly fitted or top-dose-only effect, or effect the other way, or a change in a side signal; the % refers to the signal ratio; note: % of control where 0% means no effect
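CRE-bla CHO cells stimulated with EC10 NKH 477 (water-soluble forskolin) and compound titrations, 3 h at 37C; beta-lactamase read with CCF4 after 2 h at room temperature. Activity from 460/530 nm emission ratio, AC50 values for positive or negative modulation.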
p53ts 39C tox = p53ts cell cytotoxicity, nonpermissive temperature; H1299-p53A138V viability at 39C, ATP luminescence, 24 h; Potency, µM (highest dose often 46.1 µM), without a hit: at the top dose activity change, negative = cell killing, most hits filed as cytotoxic; 130,000 tested, 1.5% active; AID 902; note: % is set by controls: 0 for no effect and ±100 for the full control effect; nearly all actives have a fitted effect of over 55% in size
p53ts 32C kill = cytotoxicity in p53ts cells at permissive temperature. 130,000 tested, 0.93% active. H1299-p53A138V at 32C, ATP luminescence viability, 24 h. Potency, µM (titrated, usually from 46.1 µM), without a hit: at the top dose activity change, negative = cytotoxicity, hits mostly cytotoxic;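 note: 0% = DMSO and -100% = full killing by reference compound; nearly all actives have a fitted effect of over 55% in size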
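H1299-p53 A138V cells (temperature-sensitive p53) exposed 24 h to up to 46 uM compound at 32C, where p53 is wild-type in conformation. Viability read as ATP luminescence and normalised to DMSO and 100 uM tamoxifen. AC50 fitted with the Hill equation.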
Imprint erasure = inducers of genomic imprint erasure in mouse ES cells; Potency, µM (doses to about 60.7 µM), inactives show top-dose activity change, positive = activation, actives largely listed as activators; mouse ES Peg3-LacZ reporter, beta-gal luminescence, 40 h; 110,000 tested, 0.02% active
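Readout: BetaGlo luminescence (5 min, room temp) for LacZ from the normally silent maternal Peg3 allele in female Peg3LacZ-Neo ES cells. Cells 300/well, 40 h, 37C, 5% CO2. Data normalized per plate to negative controls.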
* hit, by the source's call; ? = inconclusive; / = no result given; [ ] = dose if it differs, or a comment. Shown are actives, neighbours in structure and some others; about 3% of the full set was active somewhere. Unless noted, calls come from the whole dose curve; as a rule, active = well fitted curve in the direction sought with a large enough effect; inconclusive = small, poorly fitted or top-dose-only effect, or another doubt; inactive = no such curve, though single readings can be large; an effect the other way counts as inactive or inconclusive. Potency is the fitted concentration of half-maximal effect.

SMILES	IkB signaling	CRE Fsk mod	p53ts 39C tox	p53ts 32C kill	Imprint erasure
CCCCC(CC)CNC(=O)c1ccc2c(=O)n(Cc3ccc(OC)cc3)c(=O)[nH]c2c1 (centres undefined)	1%	/	28%	5%	-4%[10.9 µM]
CCOc1ccc(NC(=O)c2sc3nc4c(cc3c2N)CCCCCC4)cc1	-1%	/	13µM*	?	-8%[10.9 µM]
CCOc1ccc(CCNC(=O)Cn2c(-c3cccs3)cc3cc(F)ccc32)cc1OCC	?	/	7.9µM*	-17%	-10%[10.9 µM]
COc1ccccc1Cc1nc2ccccc2nc1SCC(=O)N1CCC(C)CC1	?	/	-6%	24%	-8%[10.9 µM]
COc1ccc2[nH]c(=O)c(CN(C(=O)c3cccc(Cl)c3)c3ccccc3OC)cc2c1	?	/	-27%	6%	-11%[10.9 µM]
Cc1ccc(S(=O)(=O)O[C@H]2CC(C(C)(C)C)CC[C@@H]2c2ccccc2)cc1 (some centres undefined)	/	/	/	/	-8%[10.9 µM]
CCCCCCCCNC(C)C(O)c1ccc(SC(C)C)cc1 (centres undefined)	/	/	20µM*	?	-48%
COc1cccc(NC(=O)CSc2nc3n[nH]c(C)c3c(=N)n2-c2cccc(OC)c2)c1	?	2.5µM*	?	-4%	-19%
CC1CCC(NC(=O)c2ccc3c(c2)N(Cc2ccccc2F)C(=O)c2ccccc2S3)CC1 (centres undefined)	-1%	/	-7%	17%	-14%[10.9 µM]
CN(C)c1ccc(-c2ccc3ncnc(N(C)C)c3c2)cc1	?	10µM*	?	1%	-24%
COc1cccc(-c2nn(C)c3sc(C(=O)Nc4ccc5c(c4)OCCO5)cc23)c1	?	1.3µM*	-21%	-5%	14%
c1ccc(-c2cccc(N3CC[C@@]4(CCCNC4)C3)c2)cc1	0%[11.4 µM]	19%	16µM*	?	/
COc1cc(Nc2ncc3c(n2)CCN(Cc2cc(F)cc(F)c2)C3)cc(OC)c1	-1%	/	?	6%	-23%[10.9 µM]
Cc1nc2cnc(N3CCNCC3)nc2n(Cc2cccs2)c1=O	0%[11.4 µM]	10µM*	-4%	4%	-34%
COC(=O)c1ccc(-n2c(C)cc(/C=N/n3cnnc3)c2C)cc1	2%	9%	-2%	1%	9%
CCCn1c(=NC(=O)c2ccncc2)c(C#N)cc2c(=O)n3cccc(C)c3nc21	2%	1µM*	9%	4%	-9%
O=C(Nc1ccc2c(c1)OCO2)c1ccc(CN2CCOCC2)cc1	-1%	1%	?	13µM*	-21%
CCN1C(=O)c2ccccc2Sc2ccc(NC(=O)N3CCN(c4cc(C)ccc4C)CC3)cc21	-1%	/	?	-4%	-15%[10.9 µM]
COc1cc(C2c3c(-c4ccccc4O)n[nH]c3C(=O)N2Cc2ccco2)ccc1OCC(C)C (centres undefined)	?	/	20µM*	?	-7%[10.9 µM]
NC[C@@H]1O[C@H](C23CC4CC(CC(C4)C2)C3)Cc2c1ccc(O)c2O	2%	?	20µM*	?	-31%
CCc1nnc(SCC(=O)N(C)c2ccccc2)c2cc3sccc3n12	?	/	25µM*	-1%	-9%[10.9 µM]
CCOc1ccc(NC(=O)c2nccnc2CO)cc1	?	0%	10µM*	13µM*	-88%
Cc1ccccc1NC(=O)c1cnc2ccccn2c1=O	/	/	16µM*	10µM*	/
CCOC(=O)c1cc(-c2ccc(F)cc2)n(CCC(=O)Nc2nc3ccc(OC)cc3s2)c1C	?	/	2%	14%	-12%[10.9 µM]
COc1ccc(C2=NOC(C(=O)NCc3ccc(F)cc3)C2)cc1OC (centres undefined)	3%	13µM*	-20%	-6%	-17%
SMILES	IkB signaling	CRE Fsk mod	p53ts 39C tox	p53ts 32C kill	Imprint erasure
O=S(=O)(c1ccccc1)c1nc(-c2ccc(F)cc2)oc1NCc1ccccc1	-2%	/	-8%	7%	-7%[10.9 µM]
CC(=O)c1c(C)[nH]c(C(=O)CSc2nc3ccccc3c(=O)n2CCCN2CCOCC2)c1C	1%	?	-1%	-7%	-8%
Cc1ccc(C)c(NC(=O)CSc2cn(CC(=O)N3CCCCC3)c3ccccc23)c1	1%	/	-20%	4%	-8%[10.9 µM]
Cc1cccc(OCC(=O)Nc2ccc3c(c2)OCCO3)c1	0%	-6%	?	10µM*	-7%
CC1=C(c2ccc(C)cc2)S(=O)(=O)N(Cc2ccc(C(=O)NCc3cccc(C)c3)cc2)C1=O	?	/	-20%	-4%	-13%[10.9 µM]
Cc1ccnc(NC(=O)/C=C/c2cccs2)c1	/	/	7.1µM*	/	/
Cc1c(Cl)cccc1Nc1nn2c(=O)c3ccc(C(=O)NCCC4=CCCCC4)cc3nc2s1	-1%	/	-20%	3%	11%[10.9 µM]
COc1ccc(-c2csc(-c3nc(-c4ccc(Br)s4)cs3)n2)cc1F	3%	/	12%	-10%	-5%[10.9 µM]
CCOc1ccc(NC(=O)c2cnn3c2NC(c2cccc(OC)c2)=CC3c2ccccc2)cc1 (centres undefined)	?	/	-25%	-5%	-11%[10.9 µM]
Cc1ccc(C)c(Nc2nn3c(=O)c4ccc(C(=O)NCCc5ccccc5)cc4nc3s2)c1	?	/	3.2µM*	-6%	23%[10.9 µM]
N#CCSc1n[nH]c2nc3c(c(=O)n12)C1(CCCC1)Cc1ccccc1-3	?	?	13%	-2%	-13%
COC(=O)Nc1nc2ccc(C(=O)c3ccccc3)cc2[nH]1	?	10µM*	-8%	14%	-33%
CC(C)Oc1ccccc1C1CC(=O)Nc2cc3c(cc21)OCCO3 (centres undefined)	?	6.3µM*	46%	36%	-19%
Cc1ccc(-n2nnc(-c3nsc(NC(=O)c4cccc(Cl)c4)n3)c2C)cc1C	-3%	/	1%	2%	-8%[10.9 µM]
O=C(Nc1ccc2oc(-c3ccc(Br)cc3)nc2c1)c1cc2ccccc2o1	2%	/	8%	-2%	2%[10.9 µM]
COc1cccc(NC(=O)CCSc2nnc3scc(-c4ccccc4)n23)c1	?	0.4µM*	-2%	-9%	-12%
CCn1c(Sc2nc(C)nc3scc(-c4cccs4)c23)n[nH]c1=O	?	3%	14%	12%	3%
O=C(COc1ccccc1C(=O)c1cnn(-c2ccccc2)c1)Nc1ccccc1	/	/	?	11µM*	/
CCOc1ccccc1CNC(=O)Cn1nc(C)c2nn(-c3ccc(Cl)cc3)c(C)c2c1=O	?	/	-8%	0%	-3%[10.9 µM]
Cc1ccc(-n2ncc3c(N(C)Cc4ccccc4)ncnc32)cc1	2%	/	16µM*	?	-12%[10.9 µM]
COc1ccccc1C(=O)Nc1ccc2c(c1)OCO2	2%	7%	?	?	-63%
Cc1ccc(C(=O)Nc2ccc3c(c2)OCO3)o1	0%	-9%	?	10µM*	-85%
O[C@@H](c1cc(C(F)(F)F)nc2c(Cl)cc(Cl)cc12)C1CCCCN1 (some centres undefined)	/	/	/	/	18%[10.9 µM]
Cc1ccc(-n2[nH]c(C)c(C=Nc3ccc(C)cn3)c2=O)cc1	2%	-3%	13µM*	13µM*	-47%
Cc1nn(-c2ccc(Cl)cc2)c2sc(C(=O)N3CCN(C(=O)c4ccco4)CC3)cc12	0%	-2%	-2%	0%	18%

Screens: PubChem BioAssay, National Center for Advancing Translational Sciences (NCATS)
